# Assay outcomes (PubChem)
# AID inhibitor: blocks human AID cytidine deaminase activity | Q9GZX7 | AID deamination FRET fluorescence, UDG-coupled, 4 h | Potency, µM (top dose mostly 115 µM), most hits filed as inhibitors | actives 0.32% (n = 91,000) | AID 1347428; further: nearly all actives have a fitted effect of over 25% in size
# Target sequence (Q9GZX7 whole entry, looked up): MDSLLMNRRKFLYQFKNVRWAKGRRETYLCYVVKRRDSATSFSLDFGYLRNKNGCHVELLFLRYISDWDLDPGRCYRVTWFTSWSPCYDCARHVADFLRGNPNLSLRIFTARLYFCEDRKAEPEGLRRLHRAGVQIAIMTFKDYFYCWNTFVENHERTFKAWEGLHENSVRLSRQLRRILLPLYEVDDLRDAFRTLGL
# UDG counter: blocks uracil-DNA glycosylase in AID counter-screen. FRET deamination/UDG coupled assay, UDG read, 4 h. Potency, µM (highest dose often 115 µM), usual class: inhibitors. actives 0.14% (n = 91,000). AID 1347430; further: nearly all actives have a fitted effect of over 65% in size
# Numbers stand for hits; - = inactive; ? = inconclusive; ! = repeats disagree. Compounds with a hit are over-represented: about 0.4% of the library has one in this group of screens. The call rests on the fitted dose curve; in most records, active means well fitted curve in the direction sought with a large enough effect; inconclusive means small, poorly fitted or top-dose-only effect, or another doubt; inactive means no such curve, though single readings can be large; an effect the other way counts as inactive or inconclusive.
SMILES,AID inhibitor,UDG counter
Cc1ccc(NC(=O)CSc2ccccc2C(=O)Nc2ccc3c(c2)OCCCO3)cc1,-,-
Cc1nn2c(=O)cc(COC(=O)c3ccc(NC(=O)C4CCCCC4)cc3)nc2s1,44.7µM,-
N#Cc1nc(Cc2ccccc2)oc1NCc1ccc(Cl)cc1,-,-
COCCn1ccc2c(OCC(=O)Nc3cccc(C(F)(F)F)c3)cccc2c1=O,-,-
O=c1c2ccccc2n(Cc2c(F)cccc2Cl)c(=O)n1CCc1ccccc1,-,-
CCc1ccc(-c2nn(C)c(=O)c3c2CCCC3)cc1S(=O)(=O)Nc1cccc(F)c1,-,-
COc1cccc(CNC(=O)c2oc3c(c2C)-c2nn(Cc4cccc(Cl)c4)cc2CC3)c1OC,79.4µM,-
O=C1c2ccccc2-c2ccccc21,-,-
Oc1ccc(NCc2ccccc2OCc2ccccc2Cl)cc1,32µM,-
Cc1cccc(N(C)S(=O)(=O)c2cc(-c3cnc(C4CC4)o3)ccc2C)c1,?,79µM
CC1CN(CCCOc2ccc(C#N)cc2)CCO1 (stereo unspecified),-,-
Cc1ccc(S(=O)(=O)Cc2nc(-c3ccc(C(=O)NCCN4CCOCC4)cc3)oc2C)cc1,-,-
CCCCNC(=O)c1c(-c2ccccc2)nnc2ccccc12,-,-
CCN(CC)S(=O)(=O)c1ccc(C)c(NC(=S)N(c2ccccc2)C(C)C)c1,-,-
CC(C)(C)C1CCc2nc(SCC(N)=O)c(C#N)c(C(F)(F)F)c2C1 (stereo unspecified),?,79µM
CS(=O)(=O)Cc1ccc(CNCc2cccc3ccccc23)cc1,-,-
COc1ccc(NC(=O)CC2Nc3ccccc3NC2=O)cc1 (stereo unspecified),-,-
Cc1cccc(NC(c2cccc(Cl)c2)c2ccc3cccnc3c2O)n1 (stereo unspecified),?,-
Cc1ccc(C2=NC(c3ccccc3)=Nc3ccc(Cl)cc3N2)cc1,-,?
CCOC(=O)c1cccc(NC(=O)c2oc3c(c2C)-c2[nH]ncc2CC3)c1,?,-
O=C(CN1C(=O)COc2ccc(S(=O)(=O)N3CCOCC3)cc21)Nc1ccc(F)c(Cl)c1,-,-
CCC(NC(C)C)C(O)c1ccc(O)c(O)c1 (stereo unspecified),45µM,-
Clc1ccc2c(NN=C3CCCCC3)ccnc2c1,-,-
Cc1ccc(S(=O)(=O)N2CCC(c3ccncc3)CC2)c(C)c1,-,-
CCCCSCCCNC(=O)C1CCN(Cc2nc(-c3cccc(Br)c3)oc2C)CC1,-,?
SMILES,AID inhibitor,UDG counter
COc1ccc2c(c1)Cc1sc(NC(=O)c3ccc(Cl)cc3)nc1-2,31.6µM,-
COc1cc(C2CC(=O)Nc3nc(N4CCCCC4)sc32)cc(OC)c1OC (stereo unspecified),35µM,-
O=C(Nc1ccc(OC(F)(F)F)cc1)C1CCN(S(=O)(=O)c2cccs2)CC1,-,?
CC(=O)c1ccc(NC(=O)CC2Nc3cccc4cccc(c34)NC2=O)cc1 (stereo unspecified),79µM,?
CN1CCN(C(=O)c2ccc3c(c2)N(Cc2ccc(C(F)(F)F)cc2)C(=O)c2ccccc2S3)CC1,?,-
COc1ccc(C(=O)NCc2coc(-c3cccs3)n2)c(F)c1,-,-
CCc1ccc(CNC(=O)C(CC)n2nc(C)c3c(C)n(-c4ccccc4)nc3c2=O)cc1 (stereo unspecified),70.8µM,-
O=C(c1cc2ccc3cccnc3c2[nH]1)N1CCN(c2ccc(Cl)cc2)CC1,-,-
CCOc1ccc(C2C(=O)N(C3CCCCC3)CC(=O)N2CCc2ccccc2)cc1OC (stereo unspecified),-,-
Cc1ccc(S(=O)(=O)c2cn(C)c3cc(N4CCCC4)c(F)cc3c2=O)c(C)c1,-,-
Cc1ccc(-n2c(SCc3nc(-c4ccc(Cl)cc4)no3)nnc2-c2ccncc2)cc1,35µM,?
Clc1ccccc1-c1nnc(SCc2nc(-c3ccccc3)no2)n1-c1ccccc1,?,79µM
CCCN(C(=O)Cc1nc(-c2ccc(OC)cc2)no1)c1ccccc1C,?,-
COc1cccc(CNC(=O)c2oc3c(c2C)-c2nn(Cc4cccc(Cl)c4)cc2CC3)c1,?,-
COCCCNC(=O)c1cc2c(-c3cccc(OC)c3)nn(C)c2s1,-,-
CC(C)NCC(O)c1cc(O)cc(O)c1 (stereo unspecified),-,-
O=C(Nc1cccc(C(F)(F)F)c1)C1CCN(S(=O)(=O)c2cccs2)CC1,?,79µM
CCCCC1CCC(C(=O)N2CC(=O)Nc3ccc(F)cc3C2c2ccc(F)cc2)CC1 (stereo unspecified),35µM,-
CCN(CC)c1ccc(C(=O)NCc2ccc3c(c2)CCN3C(=O)c2ccccc2)cc1,-,-
CCOC(=O)c1ccc(NC(=O)CC2Nc3cccc4cccc(c34)NC2=O)cc1 (stereo unspecified),?,-
Cc1ccc(S(=O)(=O)C(CNC(=O)COc2ccccc2)c2cccs2)cc1 (stereo unspecified),44.7µM,-
Cc1ccc(CCNC(=O)CN(c2ccc(C)cc2)S(=O)(=O)N(C)C)cc1,-,-
Cc1ccc(C)c(Nc2nn3c(=O)c4cc5c(cc4nc3s2)OCO5)c1,-,?
O=C(NCc1ccccc1)c1ccc2cc[nH]c2c1,-,-
CCN(CC)C(=O)c1sc2c(c1C)c(=O)n(-c1ccc(C)c(C)c1)c(=O)n2Cc1cc(=O)n2ccccc2n1,-,-
SMILES,AID inhibitor,UDG counter
Cc1c(O)ccc2c(CN(C)CC(=O)Nc3ccc(Cl)cc3)cc(=O)oc12,-,-
CCOc1ccccc1OCCCn1c(-c2ccc(Cl)cc2)nc2ccccc2c1=O,-,-
O=C(NCc1cccs1)c1ccc(CSc2nc3ccncc3n2Cc2ccccc2F)cc1,79µM,-
Cc1ccc(Cl)cc1NC(=O)Nc1nnc(N(C)Cc2ccccc2)s1,-,89µM
Cc1nn(-c2ccc3nnc(C)n3n2)c2c1C(c1cccc(OC(C)C)c1)CC(=O)N2 (stereo unspecified),-,-
O=C1c2ccccc2C(=O)c2c(NCCc3ccc(O)cc3)ccc(NCCc3ccc(O)cc3)c21,?,-
Cc1cccc(Cn2c(=O)n3nc(-c4ccccc4)nc3c3ccccc32)c1,79.4µM,-
O=C(Nc1ccc(O)c(-c2nc3ccccc3o2)c1)c1sc2ccccc2c1Cl,-,-
Cc1ccc2c(COC(=O)c3ccc(C)c(C)c3)cc(=O)oc2c1,-,-
Cc1ccc(-c2noc(CSc3nnc(C4CC4)n3-c3ccccc3)n2)cc1,-,89µM
Cc1ccc(C(C)C)c(OCC(=O)N2CCC(c3nc4ccccc4o3)CC2)c1,40µM,-
COC(=O)C1=C(C(=O)c2ccccc2)C(c2ccccc2)n2nnnc2N1 (stereo unspecified),-,-
CCOc1ccc(CCNC(=O)c2nc(-c3cccc(F)c3)n3c2CCCCC3)cc1OCC,18µM,?
N.N.N.N.N.N.N.N.N.N.N.N.N.N.O.O.[Ru+4].[Ru+5].[Ru+5],22µM,32µM
Cc1cccc(-n2c(SCc3nc(-c4ccccc4C)no3)nnc2-c2ccccc2)c1,-,-
COc1ccc(C(=O)Nc2ccccc2C(=O)OCc2cc(=O)n3nc(C4CC4)sc3n2)cc1,-,-
Cc1cc(C)cc(OCC(=O)N2CCC(NC(=O)c3ccccc3)CC2)c1,-,-
COc1ccc(OC)c(-c2noc(CSc3nnc(-c4ccccc4)n3-c3ccccc3)n2)c1,-,-
C=Cc1ccc(Cn2c(=O)n(-c3ccccc3C)c(=O)c3c4c(sc32)CN(C(C)=O)CC4)cc1,?,-
O=Cc1cc(Cc2ccccc2Cl)cc(Br)c1O,35µM,-
COc1ccccc1NC(=O)C1CCN(c2nccnc2Sc2ccc(C)cc2)CC1,-,?
CC(C)CC(NC(=O)C(CCC(=O)OCc1ccccc1)NC(=O)OC(C)(C)C)C(=O)OCc1ccccc1 (stereo unspecified),-,-
